Bioassay records: PubChem BioAssay, National Center for Advancing Translational Sciences (NCATS)
Only some compounds are listed: those with a hit (about 3.6% of all), similar ones and a draw of the others.
IMPase Li inh: membrane-permeable IMPase blocker, potentiated with lithium | AID 1457 | CHO-M1 cells, IP1 TR-FRET (IP-One), carbachol + lithium | hit rate 0.35% among 210,000 | Potency, µM (series often up to 59.4 µM), inactives show at the top dose activity, negative = IMPase inhibition, usual class: inhibitors;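 also: IP1 builds up when IMPase is blocked and the TR-FRET signal falls; plate controls were basal vehicle for no effect and high inhibitor control for full effect; nearly all actives have a fitted effect of over 50% in size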
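Concentration–response in CHO-M1 cells, lithium-potentiated; 30 min at 37C. IP1 detected by competitive TR-FRET after 10 min lysis at RT. Hill-fitted AC50.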
Epigenetic reg: epigenetic control regulation, reporter derepression | Potency, µM (titrated, usually from 53.9 µM), for the others: at the top dose GFP activation, hits mostly activators | murine LDR cells, GFP reporter derepression, 30 h | hit rate 0.2% among 280,000; also: % of control where 0% means no effect; nearly all actives have a fitted effect of over 60% in size
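In this reporter-derepression format, murine cells bearing a silenced integrated CMV-GFP locus incubate with test compound (30 h, 37 C), then are washed and imaged; fluorescent objects of 20–120 um count as induced cells.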
JMJD2E inh: inhibitors of human JMJD2E histone demethylase. AID 2147. B2RXH2. hit rate 1.6% among 230,000. Potency, µM (doses to about 57.1 µM), without a hit: at the highest dose activity change, negative = inhibition, usual class: inhibitors. JMJD2E catalytic domain, FDH-coupled NADH fluorescence (FDH is formaldehyde dehydrogenase);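 also: 0% = wells with enzyme and -100% = buffer wells without enzyme; nearly all actives have a fitted effect of over 50% in size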
Target sequence (B2RXH2 1-337 limits assumed): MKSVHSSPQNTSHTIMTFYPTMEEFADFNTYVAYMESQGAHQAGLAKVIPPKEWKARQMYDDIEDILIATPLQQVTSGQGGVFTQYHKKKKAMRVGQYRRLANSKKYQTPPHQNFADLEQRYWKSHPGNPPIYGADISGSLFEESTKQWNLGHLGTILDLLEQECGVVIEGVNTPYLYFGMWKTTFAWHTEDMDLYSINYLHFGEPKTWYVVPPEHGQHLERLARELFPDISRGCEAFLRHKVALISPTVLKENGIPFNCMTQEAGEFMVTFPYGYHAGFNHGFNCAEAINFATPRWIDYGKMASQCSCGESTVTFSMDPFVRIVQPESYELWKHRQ
GCN5L2 inh: blocks human GCN5L2 histone acetyltransferase; GCN5L2 HAT assay, ThioGlo1 CoA-SH fluorescence; Potency, µM (series often up to 58.9 µM), for inactives: at the top dose activity change, negative = inhibition, most hits filed as inhibitors; hit rate 0.21% among 390,000; also: % is scaled to controls: 0 for no effect and ±100 for the full control effect
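Free CoA generated was detected with ThioGlo1 (50uM) fluorescence at Ex340nm/Em540nm, read immediately and after 20 min at room temperature. Enzyme, 20 nM in HEPES pH 7.5 buffer, saw compounds 15 min before adding 75uM H3(1-25) peptide and 70uM acetyl-CoA.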
Sfp PPTase inh: blocks B. subtilis Sfp PPTase activity. AID 1490. Q9F4F7. Potency, µM, for the others: largest response in the series, negative = inhibition, most hits filed as inhibitors. hit rate 3.5% among 310,000. Biochemical Sfp PPTase activity, qHTS;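 also: the enzyme is Sfp with the accession as filed and its product quenches rhodamine fluorescence; 0% = enzyme reaction without inhibitor and -100% = no enzyme wells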
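Fluorescence-quenching assay with 15 nM Sfp, 5 uM rhodamine-CoA and 12.5 uM BHQ-2-labelled ybbR peptide in pH 7.6 Hepes/MgCl2 buffer. Enzyme was pre-incubated with compound for 15 min at room temperature. Rate was taken from the 30-min fluorescence change (525/598 nm).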
NPSR antag: antagonists of human neuropeptide S receptor cAMP signaling; CHO-NPSR cells, cAMP TR-FRET, antagonist mode; Potency, µM (top dose mostly 38.3 µM), without a hit: top-dose activity change, negative = inhibition, actives largely listed as inhibitors; hit rate 1% among 220,000; also: % is scaled to controls: 0 for no effect and ±100 for the full control effect; nearly all actives have a fitted effect of over 50% in size
* marks the source's active call; other numbers are inactive results; ? = inconclusive; · = not tested or not shown; ! = not active in a repeat; [ ] = another dose, or the depositor's remark. Unless noted, calls follow the shape of the dose curve; as a rule, active = well fitted curve in the direction sought with a large enough effect; inconclusive = small, poorly fitted or top-dose-only effect, or another doubt; inactive = no such curve, though single readings can be large; an effect the other way counts as inactive or inconclusive. Potency is read from the fitted curve at half-maximal effect.

SMILES	IMPase Li inh	Epigenetic reg	JMJD2E inh	GCN5L2 inh	Sfp PPTase inh	NPSR antag
Cc1nc(C)c(C(=O)NCc2ccccc2Cl)o1	1.7%[38.3 µM]	-2.1%	4.0%	-0.6%	89.1µM*	-0.5%[46.1 µM]
COc1ccc2oc(=O)c(-c3nnc(NCc4ccco4)s3)cc2c1	?	17.2%	4.6%	-12.4%	-28.3%	2.1%[46.1 µM]
Clc1ccc(-n2nnc(-c3nccs3)n2)cc1Cl	-12.6%	0.7%	12.6µM*	-19.8%	39.8µM*	-3.7%
CCOC(=O)c1[nH]c2ccccc2c1NC(=O)c1ccco1	11.6%[38.3 µM]	1.8%	0.1%	-19.9%	50.1µM*	0.2%[46.1 µM]
Cc1ccc(-n2c(-c3cnccn3)n[nH]c2=S)cc1	-0.8%	3.1%	-0.5%	9.3%	56.2µM*	-13.2%
O=C(CCS(=O)(=O)c1cc(Br)cc2c1N(C(=O)C1CC1)CC2)NCc1ccccc1Cl	·	-0.4%	·	-5.6%	·	·
C[C@H]1Cc2c(-c3ccccc3)nc3c(c2CO1)CN(C(=O)c1cc(I)ccc1F)CC3	7.9%	·	0.9%[11.4 µM]	·	7.4%	·
COc1cc(/C=N/O)ccc1OCc1ccc(Cl)cc1	4.2%	0.0%	2.4%	-0.3%	-26.6%	-10.6%
OC1(c2ccc3ccccc3c2)CCN(Cc2ccccc2)C1 (stereo unspecified)	22.7%[38.3 µM]	0.7%	?	-6.3%	89.1µM*	13.0%[46.1 µM]
CCCCCc1cc(=O)oc2c(C(CCN3CCCCC3)c3ccc4c(c3)OCO4)c(OC)cc(OC)c12 (stereo unspecified)	·	0.0%	-9.0%	-7.4%	56.2µM*	?
COc1ccc([C@H]2CC(=O)c3c(O)cc(O)cc3O2)cc1O	·	1.1%	-6.1%	-4.8%	14.5%	37.3%
CC1=C/C(=N\OS(=O)(=O)c2ccccc2)C(C(C)C)=CC1=O	24.5%	12.8%	3.98µM*	-5.8%	-28.1%	10µM*
O=c1c2cn[nH]c2[nH]c(=S)n1-c1ccccc1Cl	-2.2%	0.9%	?	-7.2%	56.2µM*	10.9%
C=C(C)OC(C)=O	7.2%	·	·	·	·	·
Cc1cc(C)nc(NN2C(=O)/C(=C/c3ccccc3)SC2=S)n1	-0.7%[38.3 µM]	-2.8%	?	3.8%	31.6µM*	-5.0%[46.1 µM]
Nc1nc(N)c2nc(-c3ccccc3)c(N)nc2n1	12.6µM*!	0.2%	?	?	3.6%	-5.1%
O=C(/C=C/c1ccco1)N1CCN(c2ccc(F)cc2)CC1	·	2.0%	-1.4%	-12.4%	17.8µM*	0.1%
Cc1ccc(C(CC(=O)Nc2ccc(F)c(Cl)c2)N2Cc3ccccc3C2=O)cc1 (stereo unspecified)	·	4.1%	·	-1.3%	·	·
O=C(NCc1noc2ccccc12)Nc1ccc(F)cc1F	·	-1.1%	·	-3.8%	·	·
OC(CNCC1CCCO1)Cn1c2ccccc2c2ccccc21 (stereo unspecified)	-11.2%[38.3 µM]	-4.8%	-2.2%	-22.5%	9.3%	-1.7%[46.1 µM]
O=C(CSC(=S)N1CCCC1)N1CCN(S(=O)(=O)c2cccc(F)c2)CC1	·	·	·	3.9%	·	·
Cc1ccc(-c2nc3ncccn3c2NC2CCCCC2)o1	16.3%[38.3 µM]	2.1%	-2.4%	-8.6%	44.7µM*	-18.4%[46.1 µM]
O=C(N/N=C\c1ccc2c(c1)CCC2)c1ccccc1O	-0.5%	·	·	·	·	·
CCOc1cc(CNCCSc2nnnn2C)cc(Br)c1OCc1ccc(F)cc1	5.8%	-1.0%	-7.6%	22.7%	?	-1.8%
CCOC(=O)C1=C(N)N2C(=O)C(C)SC2=C(C(=O)OC)C1c1cccc(OC)c1 (stereo unspecified)	0.8%[38.3 µM]	-1.7%	2.0%	-3.6%	-8.3%	-14.1%[46.1 µM]
